We go through 8 molecules from PubChem BioAssay (EPA / NIEHS).

Results filed as inconclusive are left out. Activity calls are given as the source filed them. Rule for the calls, unless noted: active = hit-call score of the fitted dose curve at least 0.9, where 1 is the maximum; inactive = score below 0.9.

Test [1] can be described thus: ATG_PXRE_CIS: Attagene CIS-FACTORIAL HepG2 Assay for human Pregnane X Receptor Element (PXRE) (AID 2282957). As to conditions: HepG2 Attagene CIS-FACTORIAL PXRE reporter, mRNA; actives raise or lower the signal. The gist of the method: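 HepG2 cells transiently transfected with cis-element-driven multiplexed reporter units; after 24 h chemical exposure, reporter mRNA measured by RT-PCR, 6-FAM labelling, HpaI digestion and capillary electrophoresis. Bidirectional fitting relative to DMSO.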

Test [2] in a line: ATG_RORE_CIS: Attagene CIS-FACTORIAL HepG2 Assay for human RAR-related Orphan Receptor Element (RORE) (AID 2282959). The conditions noted are these: HepG2 Attagene cis-factorial RORE reporter, mRNA; actives raise or lower the signal. A digest of the protocol:
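Transient MRTU transfection of human HepG2 liver cells (FuGene 6); 24 h compound exposure; TriZol RNA, oligo(dT) RT, PCR, FAM labeling, HpaI cut, CE fragment analysis. DMSO = negative control/baseline.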

Test [3] can be described thus: ATG_Sox_CIS: Attagene CIS-FACTORIAL HepG2 Assay for human SRY-box transcription factor (SOX) (AID 2282960). As to conditions: HepG2 Attagene cis-factorial SOX reporter, mRNA; actives raise or lower the signal. The gist of the method: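 Endogenous factor activity in human liver HepG2 cells carrying transfected cis-regulated reporter units. RNA taken 24 h post-dose, reverse-transcribed, PCR-amplified and sized by capillary electrophoresis. Gain or loss of signal fitted relative to DMSO.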

Test [4] addresses Transcription factor Sp1 (Homo sapiens) (UniProt P08047). The test can be described thus: ATG_Sp1_CIS: Attagene CIS-FACTORIAL HepG2 Assay for human Specificity Protein 1 (Sp1) (AID 2282961). As to conditions: HepG2 Sp1 cis-reporter transcription, actives raise or lower the signal. The gist of the method: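 Transient MRTU-transfected HepG2, 24 h compound exposure. Total RNA → oligo(dT) RT → PCR of reporter → 6-FAM primer extension → HpaI digest → CE. Endpoint fitted both directions vs DMSO.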

In test [5] the target is Signal transducer and activator of transcription 3 (Homo sapiens) (UniProt P40763). Kind of test: ATG_STAT3_CIS: Attagene CIS-FACTORIAL HepG2 Assay for human Signal Transducer and Activator of Transcription 3 (STAT3) (AID 2282963). The conditions noted are these: HepG2, Attagene cis-factorial STAT3 reporter transcription; actives raise or lower the signal. The gist of the method:
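HepG2 cells transiently transfected with cis-element-driven multiple reporter transcription units; after 24 h chemical exposure, reporter mRNA measured by RT-PCR, 6-FAM primer-extension labelling, HpaI digestion and capillary electrophoresis. Bidirectional fitting versus DMSO baseline.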

Test [6] is described as follows: ATG_TA_CIS: Attagene CIS-FACTORIAL HepG2 Assay for human TA Basal Promoter (AID 2282964). As to conditions: HepG2 Attagene CIS-factorial TA basal promoter reporter; actives raise or lower the signal. A digest of the protocol: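 Transient MRTU transfection of HepG2 preceded 24 h compound exposure. Reporter mRNA levels were then read by RT-PCR with capillary electrophoresis, and this background-control endpoint was fitted bidirectionally to DMSO.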

Test [7] can be described thus: ATG_TCF_b_cat_CIS: Attagene CIS-FACTORIAL HepG2 Assay for human T-Cell-Factor with beta-catenin (TCF/b-cat) (AID 2282965). As to conditions: HepG2 TCF/beta-catenin cis-reporter transcription, actives raise or lower the signal. The gist of the method: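 HepG2 cells transiently transfected with multiple cis-promoter-regulated reporter transcription units, so endogenous transcription factor activity is measured. Reporter mRNA read 24 hours after dosing by RT-PCR, fluorescent labelling and capillary electrophoresis; bidirectional fitting against DMSO.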

The nature of test [8]: ATG_TAL_CIS: Attagene CIS-FACTORIAL HepG2 Assay for human TAL Basal Promoter (AID 2282966).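 Note: background control endpoint measuring basal TAL promoter reporter mRNA not a specific factor.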 As to conditions: HepG2 Attagene cis-factorial TAL promoter reporter; actives raise or lower the signal. The gist of the method:
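HepG2 cells transiently transfected with multiplexed cis-promoter reporter units, dosed 24 h. Reporter mRNA quantified by RT-PCR, 6-FAM labelling, HpaI digestion and capillary electrophoresis; TAL basal promoter serves as background control, fitted bidirectionally versus DMSO.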

Test [9] in a line: ATG_TGFb_CIS: Attagene CIS-FACTORIAL HepG2 Assay for human Transforming Growth Factor (TGF) (AID 2282967). The conditions noted are these: HepG2 Attagene CIS TGFb reporter, mRNA transcription; actives raise or lower the signal. The gist of the method:
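After a 24-hour incubation with compound, transfected HepG2 cells were lysed for RNA; reporter cDNA was amplified, fluorescently end-labeled and separated by CE. DMSO served as baseline for bidirectional fits.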

The nature of test [10]: ATG_VDRE_CIS: Attagene CIS-FACTORIAL HepG2 Assay for human Vitamin D Receptor Element (VDRE) (AID 2282968). The conditions noted are these: HepG2 VDRE cis-reporter transcription, actives raise or lower the signal. The gist of the method: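 HepG2 cells transiently transfected with cis-element reporter units, dosed 24 h; reporter mRNA measured by RT-PCR, 6-FAM labeling, HpaI digestion and capillary electrophoresis. Activity fitted bidirectionally against DMSO baseline.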

Test [11] concerns the target X-box-binding protein 1 (Homo sapiens) (UniProt P17861). Kind of test: ATG_Xbp1_CIS: Attagene CIS-FACTORIAL HepG2 Assay for human X-box Binding Protein 1 (XBP1) (AID 2282972). As to conditions: HepG2 XBP1 cis-element reporter, Attagene multiplex; actives raise or lower the signal. A digest of the protocol:
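Fluorescence-labelled cDNA fragments from reporter transcripts, separated by capillary electrophoresis, give the signal. Source: HepG2 cells transfected with promoter-driven reporter units, harvested 24 h post-dose. DMSO served as reference for bidirectional curve fitting.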

Test [12] can be described thus: ATG_GAL4_TRANS: Attagene TRANS-FACTORIAL HepG2 Assay for GAL4 (Internal Marker) (AID 2282976; active = hit-call score of the fitted dose curve at least 0.9, where 1 is the maximum). As to conditions: HepG2 Attagene TRANS GAL4 internal marker reporter. The gist of the method:
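Background-control readout: GAL4-UAS reporter transcript in transiently transfected HepG2 cells after 24 h compound exposure. Measured by RT-PCR, 6-FAM primer extension, HpaI digest and capillary electrophoresis; gain-of-signal fit versus DMSO.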

Test [13] deals with Glucocorticoid receptor (Homo sapiens) (UniProt P04150). Kind of test: ATG_GR_TRANS: Attagene TRANS-FACTORIAL HepG2 Assay for human Glucocorticoid Receptor (GR) (AID 2282978; active = hit-call score of the fitted dose curve at least 0.9, where 1 is the maximum;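 note: activators score as hits since higher reporter transcript over DMSO is fitted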). The conditions noted are these: HepG2 Attagene TRANS GR reporter, mRNA transcription. A digest of the protocol:
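Fluorescent capillary-electrophoresis quantitation of reporter mRNA is the readout, taken 24 h after dosing human HepG2 cells carrying transiently transfected GAL4-UAS reporter units activated by chimeric NR-GAL4 fusions; activity scored as induction over DMSO.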

Test [14] in a line: ATG_SREBP_CIS: Attagene CIS-FACTORIAL HepG2 Assay for human Sterol Regulatory Element Binding (SREBP) (AID 2282962). As to conditions: HepG2 Attagene cis-factorial SREBP reporter, mRNA; actives raise or lower the signal. A digest of the protocol: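 mRNA induction of transfected cis-promoter reporters in HepG2 cells, 24 h post-dose. Detection: RT-PCR with 6-FAM-labelled products, HpaI digest, capillary electrophoresis. DMSO served as negative control and baseline.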

Test [15] deals with Estrogen receptor (Homo sapiens) (UniProt P03372). Kind of test: ATG_ERa_TRANS: Attagene TRANS-FACTORIAL HepG2 Assay for human Estrogen Receptor alpha (ERa) (AID 2282970; active = hit-call score of the fitted dose curve at least 0.9, where 1 is the maximum). As to conditions: HepG2 Attagene TRANS ERa GAL4 reporter, mRNA. The gist of the method: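 HepG2 cells transiently transfected with multiplexed GAL4-UAS reporter units read out chimeric NR-Gal4 activity. After 24 h compound exposure, reporter mRNA was quantified by RT-PCR, 6-FAM labeling, HpaI digestion and capillary electrophoresis, relative to DMSO.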
Chain of Estrogen receptor (Homo sapiens) (P03372 whole entry, looked up, the tested form may be a part): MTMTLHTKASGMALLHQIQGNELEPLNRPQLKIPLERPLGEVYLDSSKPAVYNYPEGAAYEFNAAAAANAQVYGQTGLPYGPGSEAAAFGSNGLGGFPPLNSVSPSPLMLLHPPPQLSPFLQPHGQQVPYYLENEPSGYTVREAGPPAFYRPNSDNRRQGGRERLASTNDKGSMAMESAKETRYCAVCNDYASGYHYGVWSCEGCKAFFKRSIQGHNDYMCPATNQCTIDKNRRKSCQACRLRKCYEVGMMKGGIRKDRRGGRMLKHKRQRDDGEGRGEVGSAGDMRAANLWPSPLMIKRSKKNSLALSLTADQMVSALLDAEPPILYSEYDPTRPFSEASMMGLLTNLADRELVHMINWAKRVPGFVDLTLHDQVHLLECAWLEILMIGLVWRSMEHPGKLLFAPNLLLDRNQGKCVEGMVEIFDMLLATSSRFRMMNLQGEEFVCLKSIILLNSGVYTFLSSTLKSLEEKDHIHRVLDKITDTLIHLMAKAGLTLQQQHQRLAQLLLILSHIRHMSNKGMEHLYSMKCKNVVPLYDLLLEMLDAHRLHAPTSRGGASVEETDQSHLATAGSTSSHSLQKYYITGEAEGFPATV

Test [16] concerns the target Steroid hormone receptor ERR1 (Homo sapiens) (UniProt P11474). The test can be described thus: ATG_ERRa_TRANS: Attagene TRANS-FACTORIAL HepG2 Assay for human Estrogen-Related Receptor alpha (ERRa) (AID 2282971; active = hit-call score of the fitted dose curve at least 0.9, where 1 is the maximum). The conditions noted are these: HepG2 Attagene TRANS reporter, ERRa transactivation. The gist of the method: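 HepG2 cells transiently transfected with GAL4-UAS reporter units and chimeric NR-Gal4 constructs; after 24 hour compound incubation, reporter mRNA quantified by RT-PCR, fluorescent labelling and capillary electrophoresis, gain of signal versus DMSO.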

A short description of test [17]: ATG_M_19_TRANS: Attagene TRANS-FACTORIAL HepG2 Assay for M19 Transcription Factor (Internal Marker) (AID 2282974; active = hit-call score of the fitted dose curve at least 0.9, where 1 is the maximum). As to conditions: HepG2 Attagene TRANS-FACTORIAL M19 internal marker reporter. A digest of the protocol:
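Fluorescence of 6-FAM-labelled reporter cDNA fragments, separated by capillary electrophoresis, served as the readout. These derived from HepG2 cells carrying transfected GAL4-UAS reporter units after 24 h dosing, with DMSO as negative control.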

Test [18] has as its target Estrogen-related receptor gamma (Homo sapiens) (UniProt P62508). The test can be described thus: ATG_ERRg_TRANS: Attagene TRANS-FACTORIAL HepG2 Assay for human Estrogen-Related Receptor gamma (ERRg) (AID 2282977; active = hit-call score of the fitted dose curve at least 0.9, where 1 is the maximum;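 note: hits increase reporter signal over DMSO so potencies reflect activators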). The conditions noted are these: HepG2 Attagene TRANS reporter, ERRg transactivation. A digest of the protocol:
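Transient HepG2 transfectants, 24 h compound exposure, GAL4-UAS reporter mRNA by RT-PCR/6-FAM labelling/capillary electrophoresis; positive direction vs DMSO.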

In test [19] the target is Nuclear receptor subfamily 1 group I member 3 (Homo sapiens) (UniProt Q14994). Kind of test: ATG_CAR_TRANS: Attagene TRANS-FACTORIAL HepG2 Assay for human Constitutive Androstane Receptor (CAR) (AID 2282969; active = hit-call score of the fitted dose curve at least 0.9, where 1 is the maximum;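 note: activators raise reporter mRNA above DMSO so AC50 marks induction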). As to conditions: HepG2 Attagene TRANS-FACTORIAL CAR reporter. The gist of the method:
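HepG2 cells transiently transfected with multiplexed GAL4-UAS reporter units expressing chimeric NR-Gal4 proteins; compound exposure 24 h. Reporter mRNA measured by RT-PCR, 6-FAM labelling, HpaI digestion and capillary electrophoresis; gain-of-signal fitted against DMSO baseline.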

Chain of Glucocorticoid receptor (Homo sapiens) (P04150 whole entry, looked up, the tested form may be a part): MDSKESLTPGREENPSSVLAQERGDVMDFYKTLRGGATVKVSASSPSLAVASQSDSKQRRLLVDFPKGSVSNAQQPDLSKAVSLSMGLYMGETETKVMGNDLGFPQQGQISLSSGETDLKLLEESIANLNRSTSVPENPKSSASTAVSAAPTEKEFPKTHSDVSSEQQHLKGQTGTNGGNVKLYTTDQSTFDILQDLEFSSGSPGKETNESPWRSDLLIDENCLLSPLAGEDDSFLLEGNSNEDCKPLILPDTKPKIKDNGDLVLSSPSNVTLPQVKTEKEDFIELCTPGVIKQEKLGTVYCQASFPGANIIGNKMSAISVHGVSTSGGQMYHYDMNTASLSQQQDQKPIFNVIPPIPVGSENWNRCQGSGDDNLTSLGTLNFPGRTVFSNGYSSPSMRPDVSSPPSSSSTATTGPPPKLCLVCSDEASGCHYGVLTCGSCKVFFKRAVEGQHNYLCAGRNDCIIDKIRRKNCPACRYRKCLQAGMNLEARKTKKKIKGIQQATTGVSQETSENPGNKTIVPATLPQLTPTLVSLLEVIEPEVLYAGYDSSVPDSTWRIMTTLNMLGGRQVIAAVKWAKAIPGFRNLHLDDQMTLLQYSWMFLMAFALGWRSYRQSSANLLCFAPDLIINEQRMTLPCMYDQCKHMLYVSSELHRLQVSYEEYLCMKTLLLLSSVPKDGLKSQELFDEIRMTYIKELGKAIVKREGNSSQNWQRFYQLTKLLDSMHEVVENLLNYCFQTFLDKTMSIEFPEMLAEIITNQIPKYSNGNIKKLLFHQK
Chain of Signal transducer and activator of transcription 3 (Homo sapiens) (P40763 whole entry, looked up): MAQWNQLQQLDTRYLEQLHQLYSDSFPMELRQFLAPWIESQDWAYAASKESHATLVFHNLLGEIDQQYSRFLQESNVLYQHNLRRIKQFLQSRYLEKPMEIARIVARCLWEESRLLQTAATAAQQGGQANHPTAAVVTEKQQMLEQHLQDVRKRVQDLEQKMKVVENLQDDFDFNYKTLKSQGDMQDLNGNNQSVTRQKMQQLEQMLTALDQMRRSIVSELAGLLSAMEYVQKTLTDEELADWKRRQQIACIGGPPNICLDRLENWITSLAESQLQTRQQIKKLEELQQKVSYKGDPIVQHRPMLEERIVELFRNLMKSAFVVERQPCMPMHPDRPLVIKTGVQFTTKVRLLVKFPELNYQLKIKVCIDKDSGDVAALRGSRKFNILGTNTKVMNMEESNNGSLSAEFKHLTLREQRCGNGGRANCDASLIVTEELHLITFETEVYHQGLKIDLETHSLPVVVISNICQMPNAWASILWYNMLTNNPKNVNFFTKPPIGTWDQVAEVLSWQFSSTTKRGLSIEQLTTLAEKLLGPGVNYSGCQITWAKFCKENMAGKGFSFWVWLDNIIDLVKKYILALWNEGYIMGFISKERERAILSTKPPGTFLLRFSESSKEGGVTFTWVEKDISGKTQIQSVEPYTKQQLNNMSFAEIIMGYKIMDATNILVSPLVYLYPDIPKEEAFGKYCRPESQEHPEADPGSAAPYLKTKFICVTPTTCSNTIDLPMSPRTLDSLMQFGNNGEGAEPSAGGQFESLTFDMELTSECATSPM
Chain of Estrogen-related receptor gamma (Homo sapiens) (P62508 whole entry, looked up, the tested form may be a part): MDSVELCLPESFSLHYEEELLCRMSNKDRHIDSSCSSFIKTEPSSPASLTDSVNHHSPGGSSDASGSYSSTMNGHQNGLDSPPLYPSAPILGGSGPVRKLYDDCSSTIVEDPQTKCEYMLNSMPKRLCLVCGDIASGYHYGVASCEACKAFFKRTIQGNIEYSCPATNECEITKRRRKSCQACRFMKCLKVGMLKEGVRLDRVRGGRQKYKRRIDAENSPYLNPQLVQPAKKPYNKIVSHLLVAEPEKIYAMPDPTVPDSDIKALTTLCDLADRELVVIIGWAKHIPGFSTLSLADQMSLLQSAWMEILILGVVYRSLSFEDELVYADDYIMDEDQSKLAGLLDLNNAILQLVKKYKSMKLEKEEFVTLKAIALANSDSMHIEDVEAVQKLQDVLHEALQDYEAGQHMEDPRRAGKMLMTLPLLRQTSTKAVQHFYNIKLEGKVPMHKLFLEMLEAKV
Chain of Transcription factor Sp1 (Homo sapiens) (P08047 whole entry, looked up): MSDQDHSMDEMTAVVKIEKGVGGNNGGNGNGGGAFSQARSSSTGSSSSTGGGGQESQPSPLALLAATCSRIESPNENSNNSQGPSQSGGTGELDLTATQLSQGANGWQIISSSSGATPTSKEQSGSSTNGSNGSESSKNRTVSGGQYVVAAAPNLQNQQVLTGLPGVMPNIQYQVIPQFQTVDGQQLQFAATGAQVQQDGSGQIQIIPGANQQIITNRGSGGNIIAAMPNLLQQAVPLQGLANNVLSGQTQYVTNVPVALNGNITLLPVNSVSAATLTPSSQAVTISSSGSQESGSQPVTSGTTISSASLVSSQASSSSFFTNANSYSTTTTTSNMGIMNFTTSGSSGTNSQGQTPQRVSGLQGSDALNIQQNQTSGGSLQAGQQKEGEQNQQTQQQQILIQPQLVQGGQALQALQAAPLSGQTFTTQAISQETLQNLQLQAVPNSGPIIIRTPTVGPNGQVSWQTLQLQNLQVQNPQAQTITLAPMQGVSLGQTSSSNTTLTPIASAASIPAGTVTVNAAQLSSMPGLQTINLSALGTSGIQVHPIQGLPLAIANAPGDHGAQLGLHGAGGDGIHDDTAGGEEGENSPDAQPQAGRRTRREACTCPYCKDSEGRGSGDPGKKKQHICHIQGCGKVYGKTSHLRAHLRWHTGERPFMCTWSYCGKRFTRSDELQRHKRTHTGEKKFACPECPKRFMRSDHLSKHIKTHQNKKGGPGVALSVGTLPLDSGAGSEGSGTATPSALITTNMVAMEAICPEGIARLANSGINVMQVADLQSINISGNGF
Chain of X-box-binding protein 1 (Homo sapiens) (P17861 whole entry, looked up, the tested form may be a part): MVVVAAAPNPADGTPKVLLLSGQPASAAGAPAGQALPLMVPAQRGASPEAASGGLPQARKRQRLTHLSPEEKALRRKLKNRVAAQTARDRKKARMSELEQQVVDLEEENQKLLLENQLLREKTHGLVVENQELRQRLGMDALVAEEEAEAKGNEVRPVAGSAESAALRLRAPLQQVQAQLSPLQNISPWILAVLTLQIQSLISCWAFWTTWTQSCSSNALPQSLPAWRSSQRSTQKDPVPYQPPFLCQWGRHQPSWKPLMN
Chain of Steroid hormone receptor ERR1 (Homo sapiens) (P11474 whole entry, looked up, the tested form may be a part): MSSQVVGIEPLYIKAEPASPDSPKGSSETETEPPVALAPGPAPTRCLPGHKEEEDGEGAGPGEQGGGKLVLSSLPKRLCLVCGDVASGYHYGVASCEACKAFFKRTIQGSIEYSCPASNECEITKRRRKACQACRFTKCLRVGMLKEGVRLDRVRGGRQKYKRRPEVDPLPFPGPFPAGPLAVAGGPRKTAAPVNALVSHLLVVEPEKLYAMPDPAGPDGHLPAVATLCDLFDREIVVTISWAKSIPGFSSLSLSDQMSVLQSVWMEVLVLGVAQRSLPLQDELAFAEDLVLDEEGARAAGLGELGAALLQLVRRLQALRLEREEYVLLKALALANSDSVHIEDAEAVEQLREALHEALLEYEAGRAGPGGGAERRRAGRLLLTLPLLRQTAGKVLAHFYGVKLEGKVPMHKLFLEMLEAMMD
Chain of Nuclear receptor subfamily 1 group I member 3 (Homo sapiens) (Q14994 whole entry, looked up, the tested form may be a part): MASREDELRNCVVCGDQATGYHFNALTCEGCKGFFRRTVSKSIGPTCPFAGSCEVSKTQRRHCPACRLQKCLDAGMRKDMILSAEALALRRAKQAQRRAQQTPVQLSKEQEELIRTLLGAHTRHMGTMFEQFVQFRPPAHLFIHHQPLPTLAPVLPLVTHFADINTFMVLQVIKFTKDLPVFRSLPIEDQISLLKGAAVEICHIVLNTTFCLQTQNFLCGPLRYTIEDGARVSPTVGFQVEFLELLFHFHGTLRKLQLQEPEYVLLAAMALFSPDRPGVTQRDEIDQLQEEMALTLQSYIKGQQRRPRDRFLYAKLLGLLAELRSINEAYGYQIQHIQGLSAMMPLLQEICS

Regarding `CCCCC=O`, in [1], the AC50 (in general, the midpoint of the concentration-response curve, whichever way the signal moves) was 27.2 µM (active). Further, the molecule was classed as inactive in test [2], in [3], in test [4], in test [5], in [6] and in [7]. The result in [8], in [9], in test [10], in test [11], in test [12] and in test [13] was inactive.

For the molecule `FC1(F)C=CC(F)(F)C1(F)F`, the outcome in [1], in test [2], in test [3], in test [4], in test [14] and in test [5] was inactive. Moreover, the molecule was classed as inactive in [6], in test [8], in test [9], in [10], in test [15] and in test [16]. Besides, the outcome in [11], in [17], in test [18] and in test [13] was inactive.

With `CCOC(=O)CN[C@@H](C(=O)N1CC[C@H]1C(=O)NCc1ccc(/C(N)=N/O)cc1)C1CCCCC1`, the outcome in test [1], in [2], in [3], in [4], in [5] and in test [6] was inactive. The molecule was classed as inactive in test [7], in test [8], in test [9], in [10], in test [19] and in test [16]. Moreover, the result in [11], in test [12], in test [18] and in [13] was inactive.

In the case of `CC1=CC(=O)c2ccccc2C1=O`, the AC50 in [1] is 11.1 µM (active). Besides, the molecule was classed as inactive in test [2], in test [3], in test [4], in [5], in [6] and in test [7]. Also, the molecule was classed as inactive in test [8], in [9], in test [10], in [19], in test [15] and in test [16]. The outcome in test [11], in test [17] and in test [18] was inactive.

Take `OCC(F)(F)C(F)(F)C(F)(F)C(F)(F)C(F)(F)C(F)(F)C(F)(F)C(F)(F)C(F)(F)C(F)(F)C(F)(F)F`: the call in test [1], in test [2], in [3], in test [4], in test [14] and in [5] was inactive. The result in test [6], in test [8], in test [9], in test [10], in test [19] and in test [11] was inactive. Besides, in [13], the outcome was inactive. The AC50 in test [15] is 62.3 µM (active).

`CCOCCOCC`: the call in [1], in test [2], in test [3], in test [4], in [14] and in test [6] was inactive. For the same molecule, the call in test [7], in [8], in [9], in test [10], in [19] and in test [11] was inactive.

As to `CCCCCCCCC1CCC(=O)O1` (configuration not stated), the molecule was called inactive in test [1], in [2], in test [3], in test [4], in [5] and in test [6]. Besides, the outcome in test [7], in test [8], in test [9], in [10], in test [15] and in [11] was inactive. In addition, the call in test [12] and in test [13] was inactive.

In the case of `C=CC(=C)CC/C=C(\C)CCC=C(C)C`, the concentration at half-maximal activity (AC50) in test [1] was 3.39 µM (active); in test [10], 6.84 µM (active). Also, the result in test [2], in test [3], in test [4], in test [5], in test [6] and in [7] was inactive. Also, the outcome in test [8], in [9], in test [19], in test [16], in [11] and in test [17] was inactive. Further, the result in test [12] and in [18] was inactive.
